Laboratory results from PubChem BioAssay (Tox21).
Records with an inconclusive call do not appear. A call without a number means that no potency is given here. Unmarked numbers belong to inactive results. Active and inactive are the calls of the source. Calls follow the shape of the dose curve; as a rule, active = well fitted curve in the direction sought with a large enough effect in the repeat runs; inconclusive = weak or mixed curves; inactive = no such curve, though single readings can be large; an effect the other way counts as inactive or inconclusive.

Assays:
[1] = target: Cytochrome P450 2D6 (Homo sapiens) (UniProt P10635); assay: Cytochrome P450 Family 2 Subfamily D Member 6 (CYP2D6) small molecule antagonists: luciferase reporter qHTS assay (AID 1671196); also: nearly all actives have a fitted effect of over 50% in size; also: potency is read from the fitted curve at half-maximal effect; as to activity change, negative = inhibition: series mostly up to about 120 µM
Method in brief: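 CYP2D6 enzyme–substrate mix was held with compound for 10 min at room temperature, then NADPH regeneration solution was added and the reaction ran 1 h at room temperature. Luciferin product was detected by luminescence after 20 min with detection reagent.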

[2] = target: Cytochrome P450 2C9 (Homo sapiens) (UniProt P11712); assay: Cytochrome P450 Family 2 Subfamily C Member 9 (CYP2C9) small molecule antagonists: luciferase reporter qHTS assay (AID 1671198); also: nearly all actives have a fitted effect of over 50% in size; also: potency is read from the fitted curve at half-maximal effect; as to activity change, negative = inhibition: series mostly up to about 120 µM
Method in brief: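 P450-Glo proluciferin substrate with CYP2C9 enzyme; 10 min RT preincubation, then NADPH regeneration 1 h at 37C; luciferin detection reagent 20 min RT, luminescence in relative luminescence units.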

[3] = target: Cytochrome P450 1A2 (Homo sapiens) (UniProt P05177); assay: Cytochrome P450 Family 1 Subfamily A Member 2 (CYP1A2) small molecule antagonists: luciferase reporter qHTS assay (AID 1671199); also: nearly all actives have a fitted effect of over 50% in size; also: potency is read from the fitted curve at half-maximal effect; as to activity change, negative = inhibition: series mostly up to about 120 µM
Method in brief: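 Human CYP1A2 activity measured with a P450-Glo proluciferin substrate; compounds in DMSO preincubated 10 min at room temperature with enzyme-substrate mix, then NADPH regeneration system added for 1 h. Luciferin detection reagent, 20 min, luminescence read.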

[4] = target: Cytochrome P450 2C19 (Homo sapiens) (UniProt P33261); assay: Cytochrome P450 Family 2 Subfamily C Member 19 (CYP2C19) small molecule antagonists: luciferase reporter qHTS assay (AID 1671197); also: nearly all actives have a fitted effect of over 65% in size; also: potency is read from the fitted curve at half-maximal effect; as to activity change, negative = inhibition: series mostly up to about 120 µM
Method in brief: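 Relative luminescence units recorded 20 min after the detection reagent stopped a 1 h, 37C CYP2C19 reaction on proluciferin substrate, which was started by NADPH regeneration following 10 min room-temperature compound preincubation; ketoconazole positive control.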

[5] = target: Voltage-gated inwardly rectifying potassium channel KCNH2 (Homo sapiens) (UniProt Q12809); assay: Human Ether-a-go-go-Related Gene (hERG) channel small molecule antagonists: fluorescence cell-based qHTS assay (AID 1671200);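 also: hERG-expressing U2OS cells given a thallium stimulus after FluxOR II dye loading; series mostly up to about 77 µM; nearly all actives have a fitted effect of over 50% in size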
Method in brief: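 In this thallium-flux screen, overnight-cultured U2OS cells bearing the channel are dye-loaded in darkness for an hour, rested 10 min at room temperature, and then monitored kinetically at 480/540 nm for two minutes post-stimulus.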

[6] = target: Cytochrome P450 3A4 (Homo sapiens) (UniProt P08684); assay: Cytochrome P450 Family 3 Subfamily A Member 4 (CYP3A4) small molecule antagonists: luciferase reporter qHTS assay (AID 1671201)
Method in brief: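 CYP3A4 activity was followed with a P450-Glo proluciferin substrate. Test compounds in DMSO were preincubated 10 min; NADPH regeneration then ran 1 h, and light output was read 20 min after detection reagent.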

Chain of Cytochrome P450 1A2 (Homo sapiens) (P05177 whole entry, looked up): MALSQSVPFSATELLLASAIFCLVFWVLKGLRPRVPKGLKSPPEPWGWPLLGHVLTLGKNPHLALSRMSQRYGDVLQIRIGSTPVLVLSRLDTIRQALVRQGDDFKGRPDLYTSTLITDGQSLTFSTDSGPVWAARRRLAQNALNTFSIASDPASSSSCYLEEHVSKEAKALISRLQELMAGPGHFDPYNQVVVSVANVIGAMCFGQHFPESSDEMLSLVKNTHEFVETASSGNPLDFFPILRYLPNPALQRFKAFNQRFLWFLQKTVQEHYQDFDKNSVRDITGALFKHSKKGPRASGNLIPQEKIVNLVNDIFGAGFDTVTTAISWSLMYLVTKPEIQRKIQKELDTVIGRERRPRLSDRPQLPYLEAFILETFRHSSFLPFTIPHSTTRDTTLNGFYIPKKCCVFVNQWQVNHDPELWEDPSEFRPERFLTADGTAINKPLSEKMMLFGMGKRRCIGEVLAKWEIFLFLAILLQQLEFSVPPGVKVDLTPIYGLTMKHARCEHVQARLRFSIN
Chain of Voltage-gated inwardly rectifying potassium channel KCNH2 (Homo sapiens) (Q12809 whole entry, looked up): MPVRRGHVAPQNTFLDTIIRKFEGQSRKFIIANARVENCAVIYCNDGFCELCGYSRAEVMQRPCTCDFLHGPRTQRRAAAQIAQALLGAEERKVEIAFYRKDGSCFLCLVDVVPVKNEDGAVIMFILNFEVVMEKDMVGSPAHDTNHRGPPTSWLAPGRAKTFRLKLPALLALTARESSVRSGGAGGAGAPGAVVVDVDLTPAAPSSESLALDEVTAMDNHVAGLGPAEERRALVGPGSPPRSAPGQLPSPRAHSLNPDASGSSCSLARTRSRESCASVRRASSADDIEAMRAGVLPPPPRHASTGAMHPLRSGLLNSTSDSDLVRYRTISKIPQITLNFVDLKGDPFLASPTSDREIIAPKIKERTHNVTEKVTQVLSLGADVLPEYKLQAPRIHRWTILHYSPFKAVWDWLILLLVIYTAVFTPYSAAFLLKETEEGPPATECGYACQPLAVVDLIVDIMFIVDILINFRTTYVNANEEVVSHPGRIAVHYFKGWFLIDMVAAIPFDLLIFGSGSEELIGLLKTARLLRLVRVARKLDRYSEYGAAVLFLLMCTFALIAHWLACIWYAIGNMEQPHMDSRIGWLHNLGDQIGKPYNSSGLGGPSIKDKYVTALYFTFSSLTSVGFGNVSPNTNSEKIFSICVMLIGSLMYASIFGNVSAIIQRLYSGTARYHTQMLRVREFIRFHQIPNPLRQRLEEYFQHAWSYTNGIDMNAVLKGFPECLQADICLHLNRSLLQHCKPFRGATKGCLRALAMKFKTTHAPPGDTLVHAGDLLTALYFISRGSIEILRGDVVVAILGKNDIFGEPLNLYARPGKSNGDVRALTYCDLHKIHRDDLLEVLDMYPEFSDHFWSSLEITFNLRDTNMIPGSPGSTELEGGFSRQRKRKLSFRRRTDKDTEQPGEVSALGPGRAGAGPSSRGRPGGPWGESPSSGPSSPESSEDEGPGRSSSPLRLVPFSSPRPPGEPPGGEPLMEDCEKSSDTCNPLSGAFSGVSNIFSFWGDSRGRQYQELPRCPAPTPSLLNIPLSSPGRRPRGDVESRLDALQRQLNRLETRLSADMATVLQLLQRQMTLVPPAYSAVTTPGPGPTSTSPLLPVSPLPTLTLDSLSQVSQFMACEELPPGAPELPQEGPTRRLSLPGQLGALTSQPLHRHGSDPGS
Chain of Cytochrome P450 2C19 (Homo sapiens) (P33261 whole entry, looked up): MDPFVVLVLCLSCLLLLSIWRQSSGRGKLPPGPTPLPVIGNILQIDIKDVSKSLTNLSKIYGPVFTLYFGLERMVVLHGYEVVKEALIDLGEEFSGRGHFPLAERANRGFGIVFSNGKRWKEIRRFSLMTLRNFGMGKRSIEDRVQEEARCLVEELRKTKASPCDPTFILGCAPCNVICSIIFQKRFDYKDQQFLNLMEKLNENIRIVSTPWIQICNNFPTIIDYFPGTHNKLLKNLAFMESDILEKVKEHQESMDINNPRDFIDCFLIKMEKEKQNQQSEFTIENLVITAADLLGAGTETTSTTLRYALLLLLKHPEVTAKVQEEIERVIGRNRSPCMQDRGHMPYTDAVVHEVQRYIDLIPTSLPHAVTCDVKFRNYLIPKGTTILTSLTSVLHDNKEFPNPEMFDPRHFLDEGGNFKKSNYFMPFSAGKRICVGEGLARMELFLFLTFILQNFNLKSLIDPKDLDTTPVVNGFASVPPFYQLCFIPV
Chain of Cytochrome P450 2D6 (Homo sapiens) (P10635 whole entry, looked up): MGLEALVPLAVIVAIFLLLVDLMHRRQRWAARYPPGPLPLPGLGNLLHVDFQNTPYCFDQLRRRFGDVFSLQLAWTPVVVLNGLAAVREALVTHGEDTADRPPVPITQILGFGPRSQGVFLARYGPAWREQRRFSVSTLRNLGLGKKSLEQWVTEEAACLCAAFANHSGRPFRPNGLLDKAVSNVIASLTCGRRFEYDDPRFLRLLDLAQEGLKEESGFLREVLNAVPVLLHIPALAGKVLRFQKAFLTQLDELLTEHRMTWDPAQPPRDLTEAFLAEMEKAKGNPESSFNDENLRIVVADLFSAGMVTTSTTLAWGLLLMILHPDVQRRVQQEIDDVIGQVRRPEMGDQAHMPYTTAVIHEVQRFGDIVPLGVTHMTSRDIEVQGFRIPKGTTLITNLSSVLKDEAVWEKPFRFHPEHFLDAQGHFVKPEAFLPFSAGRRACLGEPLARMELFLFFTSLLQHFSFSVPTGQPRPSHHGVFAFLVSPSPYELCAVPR
Chain of Cytochrome P450 2C9 (Homo sapiens) (P11712 whole entry, looked up): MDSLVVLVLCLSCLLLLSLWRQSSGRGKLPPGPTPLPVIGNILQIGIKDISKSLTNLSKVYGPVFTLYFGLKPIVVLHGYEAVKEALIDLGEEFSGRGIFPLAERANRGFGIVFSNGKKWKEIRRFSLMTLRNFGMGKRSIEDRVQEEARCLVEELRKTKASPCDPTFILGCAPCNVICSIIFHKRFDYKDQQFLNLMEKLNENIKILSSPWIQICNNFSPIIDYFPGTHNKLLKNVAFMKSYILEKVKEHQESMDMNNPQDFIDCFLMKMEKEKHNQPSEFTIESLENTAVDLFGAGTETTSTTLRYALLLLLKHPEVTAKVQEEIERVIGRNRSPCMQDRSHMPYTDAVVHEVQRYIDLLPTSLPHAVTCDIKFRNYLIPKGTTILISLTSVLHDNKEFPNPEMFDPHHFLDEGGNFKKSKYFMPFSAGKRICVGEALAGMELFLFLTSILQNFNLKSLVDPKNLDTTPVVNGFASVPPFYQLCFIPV
Chain of Cytochrome P450 3A4 (Homo sapiens) (P08684 whole entry, looked up): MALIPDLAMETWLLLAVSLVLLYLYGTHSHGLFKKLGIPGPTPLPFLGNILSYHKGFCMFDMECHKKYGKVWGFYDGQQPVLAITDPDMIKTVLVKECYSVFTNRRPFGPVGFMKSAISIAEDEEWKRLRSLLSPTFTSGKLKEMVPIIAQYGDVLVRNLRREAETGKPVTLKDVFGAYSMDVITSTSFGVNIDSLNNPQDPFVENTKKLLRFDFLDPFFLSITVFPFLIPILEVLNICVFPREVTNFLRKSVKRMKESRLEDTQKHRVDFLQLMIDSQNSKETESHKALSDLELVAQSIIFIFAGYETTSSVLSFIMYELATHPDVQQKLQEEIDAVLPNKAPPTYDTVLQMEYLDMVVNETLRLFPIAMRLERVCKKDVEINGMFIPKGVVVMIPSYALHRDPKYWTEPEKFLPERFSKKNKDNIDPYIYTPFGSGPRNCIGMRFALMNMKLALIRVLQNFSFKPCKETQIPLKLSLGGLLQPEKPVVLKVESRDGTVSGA

## COC[C@H](c1ccc(C(F)(F)F)cc1)N1CCN(C2(C)CCN(C(=O)c3c(C)ncnc3C)CC2)C[C@H]1C
[1]
  Potency: 34.7 µM (active)
[2]
  Potency: inactive
[3]
  Potency: inactive

## CC(C)c1cccc(C(C)C)c1N
[1]
  Potency: inactive
[4]
  Potency: inactive
[3]
  Potency: 20 µM (active)
[5]
  Potency: inactive
[6]
  Potency: inactive

## O=C(O)/C=C/c1ccc(Cn2ccnc2)cc1
[1]
  Potency: inactive
[2]
  Potency: 17.4 µM (active)
[3]
  Potency: 24.5 µM (active)
[5]
  Potency: inactive

## O=C(O)c1ccccc1-c1ccc(C(F)(F)F)cc1
[1]
  Potency: inactive
[4]
  Potency: inactive
[5]
  Potency: inactive
[6]
  Potency: inactive

## Nc1nc(F)nc2c1ncn2[C@@H]1O[C@H](CO)[C@@H](O)[C@@H]1O
[1]
  Potency: 34.7 µM (active)
[2]
  Potency: inactive
[3]
  Potency: inactive

## COCCOC(=O)CC#N
[1]
  Potency: inactive
[2]
  Potency: inactive
[3]
  Potency: inactive

## C[C@H](O)C(=O)Nc1c(I)c(C(=O)NC(CO)CO)c(I)c(C(=O)NC(CO)CO)c1I
[1]
  Potency: inactive
[2]
  Potency: inactive
[3]
  Potency: inactive

## C1COCCO1
[1]
  Potency: inactive
[4]
  Potency: 36.4 µM (active)
[5]
  Potency: inactive
[6]
  Potency: inactive

## CC(C)COC(=O)C(C)C
[1]
  Potency: inactive
[4]
  Potency: 79.7 µM (active)
[6]
  Potency: inactive

## CCN1CCCC1CNC(=O)c1cc(S(N)(=O)=O)ccc1OC (centres undefined)
[1]
  Potency: 20 µM (active)
[4]
  Potency: inactive
[6]
  Potency: inactive

## Nc1nc2c(ncn2CCC(CO)CO)c(=O)[nH]1
[1]
  Potency: inactive
[2]
  Potency: inactive
[3]
  Potency: inactive
[5]
  Potency: inactive

## NCC[C@H](O)C(=O)N[C@@H]1C[C@H](N)[C@@H](O[C@H]2O[C@H](CN)[C@@H](O)[C@H](O)[C@H]2O)[C@H](O)[C@H]1O[C@H]1O[C@H](CO)[C@@H](O)[C@H](N)[C@H]1O
[1]
  activity change, negative = inhibition: -0.464% [at 0.435 µM]
[2]
  activity change, negative = inhibition: 0.45% [at 0.435 µM]
[3]
  activity change, negative = inhibition: 12.4% [at 0.435 µM]
[5]
  activity change, negative = inhibition: 0.203% [at 0.29 µM]
[6]
  activity change, negative = inhibition: 8.51% [at 0.435 µM]
